Spn PMK inh – S. pneumoniae PMK inhibition; purified PMK, PK/LDH-coupled NADH absorbance 340 nm; inhibition, % at 10 µM; 0.49% of 65,000 active;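 active means top-ranked compounds by inhibition in the single 10 µM screen, taking a fixed number of the strongest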;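 further: 0% = full reaction with DMSO carrier and 100% = background rate without enzyme reaction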
Abs 340nm – compounds absorbing at 340 nm. fold change at 10 µM. 65,000 tested, under 10 active. compound absorbance at 340 nm, fold over control;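 active means at 10 µM dose, initial 340 nm absorbance at least 2 fold that of control wells; inactive means change under 2 fold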;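 further: initial absorbance extrapolated from kinetic A340 decline of NADH oxidation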
NADH enzymes – inhibition of NAD/NADH coupling enzymes, library profiling. coupled PK/LDH NADH assays, four targets. IC50, µM (series often up to 10 µM), for inactives: at the top dose inhibition. 0.02% of 65,000 active;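 active means single-dose screening hits from any of four coupled enzyme assays that gave an IC50 when retested across doses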;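 further: the DPM-DC format reads NADH fluorescence rather than 340 nm absorbance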
DPM-DC inhibit – S. pneumoniae DPM-DC inhibition | purified DPM-DC, PK/LDH coupled NADH fluorescence | calls only at 10 µM | 0.49% of 65,000 active;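 active means the 320 compounds with the highest percent inhibition in the single-dose primary screen, excluding strongly autofluorescent ones, cut at about 32% in these data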;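 further: kinetic rate of NADH fluorescence loss reporting ADP formed by the decarboxylase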
Spn MK inh – blocks S. pneumoniae mevalonate kinase | 0.48% of 65,000 active | AID 555 | purified MK, PK/LDH-coupled NADH absorbance 340 nm | inhibition, % at 10 µM;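 active means ranked among the strongest by inhibition in the single 10 µM screen, a fixed top-ranked set picked for dose follow-up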
Autofluor 339 – intrinsic fluorescence of library compounds, ex339/em460 – biochemical, MLSMR library, data from DPM-DC assay, artefact control, profiling panel. compound autofluorescence, ex339/em460 nm, NADH buffer; hits give high values; 1 = no-compound wells, NADH background. fluorescence fold increase at 10 µM. 5.5% of 65,000 active;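 active means at 10 µM, mean starting fluorescence two-fold or more over control wells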;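 further: signal is the first read of a kinetic run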
Starred values were filed as active, the others as inactive; i = inactive; . = not tested or not shown; + = active, no number. Only some compounds are listed: those with a hit (about 6.8% of all), similar ones and a draw of the others.

SMILES	Spn PMK inh	Abs 340nm	NADH enzymes	DPM-DC inhibit	Spn MK inh	Autofluor 339
COC(=O)c1cc2sccc2n1CC(=O)Nc1cccc(SC)c1	1.0	0.98	3.0%	i	7.0	1.05
O=C(COc1ccc2c(c1)C(=O)CC1(CCCCC1)O2)NCc1ccccn1	10.0	1.01	5.0%	.	0.0	5.08*
COc1ccc(-c2cc(C(F)(F)F)nc(SCC(=O)Nc3cc(C)on3)n2)cc1OC	12.0	1.08	10.0%	.	8.0	3.78*
Cc1sc2ncnc(N[C@@H](CCC(=O)O)C(=O)O)c2c1C	5.0	1.01	6.0%	i	11.0	1.07
c1ccc(SCc2nc(-c3ccncc3)no2)cc1	0.0	1.04	2.0%	i	6.0	1.04
CCCCN(CC)CCCNC(=O)c1cc2cc3ccc(OC)cc3nc2o1	15.0	1.12	8.0%	.	1.0	5.09*
CCCCN(CC)CCNC(=O)c1cc2c(=O)n(C)c3ccccc3c2n1C	9.0	1.06	9.0%	.	8.0	2.06*
N#CC(c1nc2ccccc2nc1N1CCCC1)S(=O)(=O)c1cccs1 (configuration not stated)	9.0	1.05	11.0%	i	9.0	2.68*
COc1ccc(-c2cn3ccccc3n2)cc1OC	4.0	1.04	10.0%	.	16.0	3.98*
Cc1sc2ncnc(NCC(c3ccco3)N(C)C)c2c1C (configuration not stated)	30.0*	1.07	29.0%	i	56.0*	1.13
Cc1ccc2c(c1)c1c3n2CCN(C(=O)Cn2c(-c4ccccc4)noc2=O)C3CCC1 (configuration not stated)	12.0	1.01	10.0%	i	4.0	3.23*
Cc1cc(N2C(=O)CC(N3CCN(C(c4ccccc4)c4ccccc4)CC3)C2=O)no1 (configuration not stated)	4.0	1.04	6.0%	i	14.0	1.15
CC1CCN(C(=O)CSc2nc(N)c3c4c(sc3n2)CN(C)CC4)CC1	0.0	1.1	3.0%	.	5.0	2.09*
Cc1ccc2oc(=O)c3cc(C(=O)NCc4ccco4)sc3c2c1	9.0	1.14	7.0%	.	4.0	2.02*
COc1ccccc1-c1cc(C(=O)Nc2ccc(F)cc2F)no1	11.0	1.04	8.0%	i	12.0	2.12*
CCCn1c(SCC#N)nc2c(c1=O)C1(CCCC1)Cc1ccccc1-2	9.0	1.06	3.0%	i	0.0	1.04
Nc1ccc(O)cc1C(=O)OCC(=O)C12CC3CC(CC(C3)C1)C2	9.0	1.04	5.0%	.	0.0	2.12*
Cc1ccc(-c2[nH]n3c(=O)c4c(nc3c2C)CCCC4)cc1	6.0	1.04	12.0%	i	15.0	2.39*
COc1ccc(NC(=O)N(C2CCCCC2)C(C)c2cccnc2)c(OC)c1 (configuration not stated)	11.0	1.01	4.0%	i	0.0	1.07
COc1cccc(C2/C(=C(\O)c3ccc4c(c3)OCO4)C(=O)C(=O)N2CCN(C)C)c1OC (configuration not stated)	0.0	1.14	0.0%	i	0.0	1.09
CCC(C)(C)n1nnnc1C(c1cc2cc3c(cc2[nH]c1=O)OCO3)N1CCN(C)CC1 (configuration not stated)	20.0	1.13	11.0%	.	1.0	3.78*
c1ccc(C(c2nnnn2C2CCCC2)N2CCCCCC2)nc1 (configuration not stated)	11.0	1.02	6.0%	i	8.0	1.17
CCOC(=O)N1CCC(N2CC34C=CC(O3)C(C(=O)Nc3ccc(OCC)cc3)C4C2=O)CC1 (configuration not stated)	10.0	1.05	5.0%	i	5.0	1.09
O=C(N1CCOCC1)N1CCC(NC(=O)C23CC4CC(CC(C4)C2)C3)CC1	17.0	0.99	4.0%	i	17.0	1.03
Cc1onc(-c2c(Cl)cccc2Cl)c1C(=O)Nc1ccc2c(c1)OCO2	28.0*	1.03	15.0%	i	9.0	1.12
SMILES	Spn PMK inh	Abs 340nm	NADH enzymes	DPM-DC inhibit	Spn MK inh	Autofluor 339
CS(=O)(=O)NCCSCc1ccco1	10.0	1.08	7.0%	i	10.0	1.09
O=C(O)CCN1C(=O)c2ccc(NC(=O)c3cccs3)cc2C1=O	8.0	1.06	10.0%	.	12.0	3.56*
Cc1cc(N2CCN(C3CCCC3)CC2)n2c(nc3ccccc32)c1C#N	8.0	1.01	2.0%	.	9.0	2.46*
CC(C)CC(=O)N1CCN(Cc2cccc(F)c2)CC1	14.0	1.07	24.0%	i	59.0*	1.13
Cn1c(=O)[nH]c(=O)c2c1nc(NC1CCCCC1)n2CCO	1.0	1.03	1.0%	i	0.0	1.06
O=C(NCc1cn2ccsc2n1)c1cccs1	8.0	1.02	5.0%	i	7.0	1.05
CCOC(=O)CSc1nc2ccccc2n1CC(=O)N1CCN(c2ccccc2)CC1	11.0	0.99	2.0%	i	9.0	1.05
CCc1c(C)c2cc(Cl)c(O)c(CN(CC)CC)c2oc1=O	6.0	1.08	6.0%	.	6.0	3.7*
CC(C)n1c2ccccc2c2nc3ccccc3nc21	0.0	1.1	5.0%	i	0.0	2.69*
Cc1c(-n2cc(C(=O)O)c(=O)c3cc(F)c(N4CCCC4)c(F)c32)c(=O)n(-c2ccccc2)n1C	0.0	1.09	14.0%	i	11.0	1.7
CCn1nc(-c2ccccc2)c2nc3ccccc3nc21	13.0	1.05	12.0%	i	5.0	2.38*
COc1ccc(CC(=O)Nc2c3c(nn2-c2cccc(C)c2C)CS(=O)C3)cc1OC (configuration not stated)	13.0	0.99	6.0%	i	5.0	1.11
CC1(C)CC(=O)c2cc(OCC(=O)NCc3cccnc3)ccc2O1	7.0	1.02	4.0%	.	0.0	5.14*
COC(=O)C1CCCN1C(=O)C1CCCN1C(=O)CNC(=O)OCc1ccccc1 (configuration not stated)	14.0	1.02	5.0%	i	1.0	1.1
CCOc1ccc(-c2nnc(N)o2)cc1	10.0	1.02	4.0%	i	2.0	1.07
Cc1nn(-c2ccc(F)cc2)c2sc(C(=O)OC3CCOC3=O)cc12 (configuration not stated)	0.0	1.04	3.0%	.	5.0	2.14*
CC1(C)CC(=O)C(C=NCCN2CCN(C(=O)c3ccccc3)CC2)=C(O)C1	0.0	1.04	4.0%	i	11.0	1.08
Cc1ccc(CNc2ccc(N3CCOCC3)c(C(=O)O)c2)s1	0.0	1.03	4.0%	i	3.0	2.39*
C=CCn1c(NCc2ccc3c(c2)OCO3)nc2ccccc21	17.0	1.01	6.0%	i	0.0	1.07
Cc1c(Cc2ccccc2)c(=O)oc2cc(OCc3nn[nH]n3)ccc12	8.0	1.13	4.0%	.	0.0	3.8*

Compound activity: PubChem, SRMLSC
